MEKK3 PB1 HTS = modulators (inhibitors or enhancers) of MEK5 binding to human MEKK3 PB1 domain; Q99759; bead-based flow cytometry, Alexa488-MEK5 binding to MEKK3; actives lie on both sides; 0 = blocked by unlabeled MEK5, 100 = vehicle; binding response (% of control), % at 10 µM; hit rate 1.4% among 290,000; AID 1529;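 active = binding response more than 3 SD above or below the average of its plate-row segment, actives on both sides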;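 note: Alexa488 bead fluorescence after subtracting the streptavidin-only scavenger bead signal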
Target sequence (Q99759 whole entry, looked up, the tested form may be a part): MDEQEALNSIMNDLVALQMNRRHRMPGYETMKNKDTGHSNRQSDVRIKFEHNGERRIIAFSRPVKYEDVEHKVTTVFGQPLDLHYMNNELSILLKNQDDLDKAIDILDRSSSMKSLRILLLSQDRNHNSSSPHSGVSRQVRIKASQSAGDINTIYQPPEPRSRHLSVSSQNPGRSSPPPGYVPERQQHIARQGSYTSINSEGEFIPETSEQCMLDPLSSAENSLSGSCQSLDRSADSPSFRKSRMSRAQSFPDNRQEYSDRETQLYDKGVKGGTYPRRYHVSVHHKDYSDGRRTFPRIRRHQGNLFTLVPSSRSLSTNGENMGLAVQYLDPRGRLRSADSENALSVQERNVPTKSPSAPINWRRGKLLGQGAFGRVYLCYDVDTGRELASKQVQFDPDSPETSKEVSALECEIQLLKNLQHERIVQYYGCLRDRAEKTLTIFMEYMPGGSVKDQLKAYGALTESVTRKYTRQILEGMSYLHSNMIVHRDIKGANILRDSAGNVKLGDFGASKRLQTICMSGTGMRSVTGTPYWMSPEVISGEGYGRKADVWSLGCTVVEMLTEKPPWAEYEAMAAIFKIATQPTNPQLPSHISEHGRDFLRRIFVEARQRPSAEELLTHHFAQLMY
UBC13 polyUb = blocks human UBC13 polyubiquitin chain formation; P61088; TR-FRET; inhibition, % at 20 µM; hit rate 0.47% among 330,000; in the data active = inhibition above about 45%, passing the limit was not always enough
MEKK2 WT-MEK5 = raises or lowers MEK5 binding to wildtype human MEKK2 PB1 domain | Q9Y2U5 | bead flow cytometry, Alexa488-MEK5 binding to MEKK2 WT; actives lie on both sides | binding response (% of control), % at 10 µM | hit rate 1.1% among 290,000 | AID 1531; in the data active = binding response below about 67% or above about 130%
MEKK2mut PB1 HTS = signal of MEK5 binding to mutant human MEKK2 PB1 domain | hit rate 0.35% among 290,000 | AID 1530 | bead flow cytometry, Alexa488-MEK5 binding to MEKK2 mutant | percent response, % at 10 µM; in the data active = percent response above about 24%, passing the limit was not always enough
MEKK2wt confirm = raises or lowers MEK5 binding to wildtype human MEKK2, retest; shares compounds with MEKK3 PB1 HTS; bead flow cytometry, Alexa488-MEK5 binding to MEKK2 WT; actives lie on both sides; binding response (% of control), % at 10 µM; hit rate 2.4% among 5,900; in the data active = binding response below about 16% or above about 210%; inactive = in between
MEKK2mut-MEK5 = signal of MEK5 binding to mutant human MEKK2, retest. shares compounds with MEKK3 PB1 HTS. percent response, % at 10 µM. bead flow cytometry, Alexa488-MEK5 binding to MEKK2 mutant. hit rate 2% among 5,900. AID 1893; in the data active = percent response mostly above about 71%, no sharp cut-off; inactive = mostly below about 38%;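 note: higher means compound restores mutant binding toward wildtype level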
MEKK3-MEK5 inh = confirmation of inhibitors of MEK5 binding to human MEKK3; shares compounds with MEKK3 PB1 HTS; bead flow cytometry, Alexa488-MEK5 binding to MEKK3; stronger effect = lower value; binding response (% of control), % at 10 µM; hit rate 1.8% among 5,900; AID 1894;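 active = binding response below 72% of control, or above a set upper limit, though filed actives all read lower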;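 note: 100% = DMSO only wells and 0% = binding blocked by excess unlabeled MEK5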
* hit, by the source's call; x = no result shown; [ ] = another dose, or the depositor's remark. The list is not random: actives were taken first. Their share in the collection is about 2.3%.

SMILES | MEKK3 PB1 HTS | UBC13 polyUb | MEKK2 WT-MEK5 | MEKK2mut PB1 HTS | MEKK2wt confirm | MEKK2mut-MEK5 | MEKK3-MEK5 inh
CCN(CC)c1ccc2c(Cl)c(Br)c(=O)oc2c1 | 90.0 | 9.2 | -27.0* | -2.0 | x | x | x
COc1cccc(CN2CCNC(=O)C2CC(=O)NCc2cn3ccc(C)cc3n2)c1OC (configuration not stated) | 95.0 | -0.7 | 95.0 | -2.0 | x | x | x
CCCCCCCCCn1ccc(=N)cc1 | 131.0* | 5.3 | 140.0* | 31.0 | 112.0 | 6.0 | 104.0
CC1(C)CC(=O)C2=C(C1)N(c1ncn[nH]1)C(N)=C(C#N)C2c1ccccc1 (configuration not stated) | 137.0* | -29.8 | 109.0 | 0.0 | 111.0 | 6.0 | 109.0
CC1CCN(c2c(NCC3CCC(C(=O)NCc4ccccc4)CC3)c(=O)c2=O)CC1 (configuration not stated) | 110.0 | 5.6 | 100.0 | -2.0 | x | x | x
Cc1ccc(C(=O)OCC(=O)NCc2cccc(Cl)c2)cc1S(=O)(=O)N1CCCCC1 | x | -12.1 | x | x | x | x | x
COc1cc(C)ccc1OCCOCCOc1ccc([N+](=O)[O-])cc1 | 134.0* | 0.8 | 105.0 | 1.0 | 104.0 | -3.0 | 99.0
Cc1cccnc1NC(=O)c1ccccc1-c1ccccc1C(=O)Nc1ncccc1C | 100.0 | -10.7 | 100.0 | 0.0 | x | x | x
CCn1cc(CCC(=O)NC2CCCC2)c2ccccc21 | 96.0 | 8.7 | 97.0 | -1.0 | x | x | x
OCCCCNCc1cc(Br)ccc1OCc1ccccc1F | 103.0 | 3.4 | 148.0* | 24.0 | 157.0 | 32.0 | 109.0
C=CCN1c2ccccc2[C@]23C[C@@H](C(=O)OC)N(C(=O)c4ccco4)C2=NC(C(=O)OC)=C(C(=O)OC)[C@H]13 | 128.0* | -7.0 | 145.0* | 2.0 | 95.0 | -9.0 | 97.0
COc1ccc(N=c2scc(-c3ccc(S(=O)(=O)N4CCOCC4)cc3)n2CCCO)cc1 | 2.0*[inhibitor] | x | 3.0*[inhibitor] | -36.0 | x | x | x
CCC(CO)Oc1cc(NC(=O)c2cccc(Cl)c2)c2ncn(C(C)C)c2c1 (configuration not stated) | x | 9.9 | x | x | x | x | x
Nc1ccccc1C(=O)NCCN1CCNC1=O | 104.0 | 4.3 | 107.0 | 5.0 | x | x | x
COc1ccc(C(C(=O)NC2CCCC2)N(C(=O)c2ccoc2C)c2ccccc2)cc1 (configuration not stated) | 137.0* | 0.4 | 108.0 | 0.0 | 101.0 | 1.0 | 103.0
CN1/C(=C\C=Nc2cc(S(=O)(=O)N3CCOCC3)ccc2N2CCOCC2)C(C)(C)c2ccccc21 | 137.0* | -4.5 | 111.0 | 0.0 | 124.0 | 10.0 | 104.0
COc1ccccc1C1C(C(C)=O)=C(O)C(=O)N1CCc1ccccc1 (configuration not stated) | 42.0*[inhibitor] | -13.8 | 10.0*[inhibitor] | -17.0 | 110.0 | 5.0 | 106.0
OC1CCCN(Cc2ccc3ccc4cccc5ccc2c3c45)C1 (configuration not stated) | 109.0 | 26.2 | 140.0* | 17.0 | 119.0 | 8.0 | 102.0
O=C(CCN1CCN(c2ccccc2)CC1)NNC(=S)Nc1ccccc1Cl | 99.0 | 3.4 | 104.0 | 2.0 | x | x | x
CN(Cc1ccccc1Br)C(=O)CN1C(=O)NC2(CCCCCC2)C1=O | x | 6.9 | x | x | x | x | x
CCN(CC)CCCNC(=O)c1cc2c(-c3cccc(OC)c3)nn(C)c2s1 | 101.0 | 32.7 | 120.0 | 13.0 | x | x | x
CN1CCN(NC(=O)c2ccc(F)cc2)CC1 | x | 5.5 | x | x | x | x | x
CCCCOC(=O)c1ccc(NC(=O)C(=O)NCc2ccncc2)cc1 | 96.0 | 0.8 | 107.0 | 8.0 | x | x | x
Cc1ccc(OC(F)F)c(NC(=O)Nc2cccc(C(F)(F)F)c2)c1 | 108.0 | -1.1 | 203.0* | 55.0* | 134.0 | 6.0 | 103.0
CCOc1ccc(-c2noc(=O)[nH]2)cc1 | 23.0*[inhibitor] | 9.5 | 39.0*[inhibitor] | -33.0 | 107.0 | 3.0 | 103.0
SMILES | MEKK3 PB1 HTS | UBC13 polyUb | MEKK2 WT-MEK5 | MEKK2mut PB1 HTS | MEKK2wt confirm | MEKK2mut-MEK5 | MEKK3-MEK5 inh
CCc1ccc(NC(=O)C(C)n2nc(C)c([N+](=O)[O-])c2C)cc1 (configuration not stated) | 68.0*[inhibitor] | -10.8 | 75.0 | -2.0 | 92.0 | -7.0 | 91.0
COC(=O)CCNC(=O)Cc1ccc(S(=O)(=O)N2CCCCC2)s1 | x | -8.1 | x | x | x | x | x
CCN(CC)CCNC(=O)C(=O)NCC1OCCN1S(=O)(=O)c1cccs1 (configuration not stated) | 103.0 | 16.1 | 137.0* | 20.0 | 109.0 | 5.0 | 101.0
Cc1cc(OCC(=O)N(Cc2cccs2)C2CCS(=O)(=O)C2)ccc1Cl (configuration not stated) | 100.0 | 0.5 | 100.0 | 2.0 | x | x | x
NS(=O)(=O)c1ccc(CCNC(=O)c2ccc3c(=O)n4c(nc3c2)CCCCC4)cc1 | x | -2.4 | x | x | x | x | x
CC(OC(=O)CCN1C(=O)c2cccc([N+](=O)[O-])c2C1=O)C(=O)Nc1cc(Cl)cc(Cl)c1 (configuration not stated) | 105.0 | -5.8 | 103.0 | 0.0 | x | x | x
Cc1ccc(C)c(N(CC(=O)NCc2ccc3c(c2)OCO3)C(=O)CCC(=O)Nc2ccccn2)c1 | 82.0*[inhibitor] | -1.1 | 91.0 | -8.0 | 102.0 | 4.0 | 104.0
CC1CCCCN1C(=O)C(=O)c1cn(CC(=O)N2CCCC2)c2ccccc12 (configuration not stated) | 1.0*[inhibitor] | -2.1 | -3.0*[inhibitor] | -15.0 | 103.0 | 2.0 | 103.0
O=C(O)CC1c2ccccc2CCN1S(=O)(=O)c1cccs1 (configuration not stated) | x | 3.5 | x | x | x | x | x
N#CC1=C(N)NC(SCC(=O)O)=C(C#N)C12CCCC2 | 105.0 | -13.9 | 104.0 | 5.0 | x | x | x
O=S(=O)(NC1CC(NS(=O)(=O)OCC(Cl)(Cl)Cl)C2CCCCC12)OCC(Cl)(Cl)Cl (configuration not stated) | 104.0 | -9.2 | 93.0 | -3.0 | x | x | x
CC(=O)c1cc(-c2ccccc2)n(CCC(=O)NC(C)(C)C)c1C | 25.0*[inhibitor] | 5.7 | 36.0*[inhibitor] | -22.0 | 101.0 | -1.0 | 100.0
O=C(O)C1CCCN(S(=O)(=O)c2ccccc2)C1 (configuration not stated) | 101.0 | -4.3 | 101.0 | -4.0 | x | x | x
CCC(CC)NC(=O)CN1CCN(S(=O)(=O)c2ccc(Br)s2)CC1 | x | -0.7 | x | x | x | x | x
O=C(C[n+]1ccccc1)N/N=C/c1ccccc1C(F)(F)F | 105.0 | 1.7 | 104.0 | 3.0 | x | x | x
COc1ccc(Cl)cc1C(=O)Nn1c(-c2cccs2)nc2ccccc2c1=O | 104.0 | -6.4 | 104.0 | 0.0 | x | x | x
O=C(CSc1ccc(-c2nc3ccccc3[nH]2)cn1)Nc1ccc2c(c1)OCCO2 | 102.0 | 0.1 | 104.0 | 0.0 | x | x | x
CCN1CCN(Cc2ccc(NC(=O)c3cc(NC(=O)c4cc5cccc(OC)c5o4)cc(OC)c3)cc2C(F)(F)F)CC1 | 124.0* | 39.7 | 148.0* | 158.0* | 251.0* | 93.0* | 111.0
O=C(Nc1cccc(O)c1)C(Cc1ccccc1)N1C(=O)c2cccc3cccc(c23)C1=O (configuration not stated) | 140.0* | -23.7 | 101.0 | 0.0 | 98.0 | -3.0 | 102.0
